Assay results reported in PubChem BioAssay (NCATS).
Unmarked numbers belong to inactive results. Results filed as inconclusive are left out. The source made the active and inactive calls. Unless noted, the call rests on the fitted dose curve; in most records, active means well fitted curve in the direction sought with a large enough effect; inconclusive means small, poorly fitted or top-dose-only effect, or another doubt; inactive means no such curve, though single readings can be large; an effect the other way counts as inactive or inconclusive.

Target: Tumor susceptibility gene 101 protein (Homo sapiens) (UniProt Q99816)
Assay: qHTS Validation Assay for Iinhibitors of HIV-1 Budding by Blocking the Interaction of PTAP/TSG101 (AID 485342; calls by dose curve; further: 0% is about no effect)
Details: TSG101-PTAP binding, fluorescence polarization, 4-point titration; series mostly up to 115 µM; fluorescence change: at the top concentration
Summary of the method: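 Tsg101 binding domain (10 uM) with FITC-labeled PTAP peptide (50 nM) in HEPES pH 7.5 buffer, 20 min at r.t. with compounds. Binding measured by fluorescence polarization.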

Sequence of Tumor susceptibility gene 101 protein (Homo sapiens) (Q99816 whole entry, looked up): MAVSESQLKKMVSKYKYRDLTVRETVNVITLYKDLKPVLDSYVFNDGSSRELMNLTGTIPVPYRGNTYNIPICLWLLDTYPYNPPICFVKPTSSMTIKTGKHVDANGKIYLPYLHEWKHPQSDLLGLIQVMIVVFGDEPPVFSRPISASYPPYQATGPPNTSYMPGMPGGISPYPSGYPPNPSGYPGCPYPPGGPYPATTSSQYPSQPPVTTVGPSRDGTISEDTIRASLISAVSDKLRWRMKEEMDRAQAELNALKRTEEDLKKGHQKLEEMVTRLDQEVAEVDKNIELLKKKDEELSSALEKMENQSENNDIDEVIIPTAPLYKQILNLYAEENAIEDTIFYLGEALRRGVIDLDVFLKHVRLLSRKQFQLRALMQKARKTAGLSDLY

Going from `CC(C)(Sc1ccc(CCN(CCCCC2CCCCC2)C(=O)NC2CCCCC2)cc1)C(=O)O` to `OC(CN1CCC(Cc2ccc(F)cc2)CC1)c1ccc(Cl)cc1` (centres undefined), the “fluorescence change” value rises from -24.3% to 3.11%.

Going from `Cn1cnc([N+](=O)[O-])c1Sc1ncnc2nc[nH]c12` to `CCOC(=O)C1=C[C@]2(CC)CCCN3CCc4c(n1c1ccccc41)[C@@H]32`, the “fluorescence change” value rises from 2.16% to 3.5%.

Compared with `CCC(C)N(C)C(=O)c1cc2ccccc2c(-c2ccccc2Cl)n1` (centres undefined), `Oc1ccc(C2CNCCc3c2cc(O)c(O)c3Cl)cc1` (centres undefined) is higher in “fluorescence change” value: 3.83% for the first, 4.27% for the second.

Test system: not listed separately
Assay: qHTS Validation Assay to Find Inhibitors of Chronic Active B-Cell Receptor Signaling (AID 485345; active means well fitted curve in the direction sought with a large enough effect in the main read-out, with a control signal flat, not every such curve was filed as active;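 further: 0% = untreated basal cells and 100% = 10 µM MG-132 proteasome inhibitor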)
Details: ABC-DLBCL cells, chronic BCR signaling reporter, CBG luciferase; series mostly up to 46.1 µM; activity change: at the top concentration
Summary of the method: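 TMD8 ABC-DLBCL cells with dox-inducible green luciferase–IκBα fusion and red native luciferase; compounds 46 uM–3 nM, 4 h at 37C with doxycycline in 0.5% FBS IMDM. Green/red ratio normalized to basal and 10 uM MG-132.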

Going from `O=C(Nc1nc2ccccc2n1CCN1CCOCC1)c1cccc([N+](=O)[O-])c1` to `O=C(O)COCCN1CCN(C(c2ccccc2)c2ccc(Cl)cc2)CC1` (centres undefined), the “activity change” value falls from -2.45% to -11.1%.

Compared with `NCCc1ccc(O)c(O)c1`, `NC[C@H](O)c1ccc(O)c(O)c1` is lower in “activity change” value: -5.94% for the first, -12.6% for the second.

Going from `Cc1[nH]c(=O)c(C#N)cc1-c1ccncc1` to `Cc1[nH]c(=O)c(C#N)cc1-c1ccc2nccn2c1`, the “activity change” value rises from -18.9% to -7.21%.

Going from `Cc1cccc(-c2[nH]c(C(C)(C)C)nc2-c2ccc3nccnc3c2)n1` to `CCC(C)N(C)C(=O)c1cc2ccccc2c(-c2ccccc2Cl)n1` (centres undefined), the “activity change” value falls from 15.7% to -12.1%.

First: OC(CCN1CCCCC1)(c1ccccc1)C1CC2C=CC1C2 (centres undefined)
Second: OC(CN1CCC(Cc2ccc(F)cc2)CC1)c1ccc(Cl)cc1 (centres undefined)
The “activity change” value of the first is higher: 5.28% for the first, 1.43% for the second.

Going from `Nc1nc2c(ncn2COCCO)c(=O)[nH]1` to `Clc1cccc(Cl)c1NC1=NCCN1`, the “activity change” value rises from -8.47% to -1.45%.

First: c1ccc([C@H]2CN3CCSC3=N2)cc1
Second: Oc1ccc(C2CNCCc3c2cc(O)c(O)c3Cl)cc1 (centres undefined)
The “activity change” value of the first is higher: -7.54% for the first, -8.42% for the second.

Target: Beta-2 adrenergic receptor (Homo sapiens) (UniProt P07550)
Assay: qHTS validation assay of beta-arrestin-biased ligands of beta2-adrenergic receptor (AID 485366); further: 0% is about no effect
Details: cell-based beta-arrestin recruitment to ADRB2, qHTS; series mostly up to 46.1 µM; activation: at the top concentration
Summary of the method: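 Tango cells (recombinant beta2-AR with recombinant beta-arrestin; recruitment releases tTA driving luciferase) were treated with compounds titrated up to 46 microM for 18 hr at 37 degrees C. Luminescence gave %Activity, and concentration-response curves were curve-classified.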

Sequence of Beta-2 adrenergic receptor (Homo sapiens) (P07550 whole entry, looked up): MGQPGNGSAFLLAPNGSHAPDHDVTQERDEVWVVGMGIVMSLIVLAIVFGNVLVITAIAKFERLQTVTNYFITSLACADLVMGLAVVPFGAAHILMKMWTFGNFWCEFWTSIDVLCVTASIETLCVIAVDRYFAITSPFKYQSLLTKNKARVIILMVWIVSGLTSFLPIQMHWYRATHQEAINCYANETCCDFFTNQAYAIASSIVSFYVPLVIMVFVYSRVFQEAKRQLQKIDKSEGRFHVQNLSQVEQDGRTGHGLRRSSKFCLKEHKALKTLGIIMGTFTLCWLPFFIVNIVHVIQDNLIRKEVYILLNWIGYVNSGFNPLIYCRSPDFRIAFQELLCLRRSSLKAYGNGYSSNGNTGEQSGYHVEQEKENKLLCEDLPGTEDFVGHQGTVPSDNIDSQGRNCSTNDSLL

Going from `CCOC(=O)N1CCC(=C2c3ccc(Cl)cc3CCc3cccnc32)CC1` to `CCOC(=O)C1=C[C@]2(CC)CCCN3CCc4c(n1c1ccccc41)[C@@H]32`, the “activation” value falls from 2.25% to 0.276%.

First: O=C(Nc1nc2ccccc2n1CCN1CCOCC1)c1cccc([N+](=O)[O-])c1
Second: O=C(O)COCCN1CCN(C(c2ccccc2)c2ccc(Cl)cc2)CC1 (centres undefined)
The “activation” value of the first is higher: 0.592% for the first, -0.169% for the second.

Compared with `C[C@]12CCC(=O)C=C1CC[C@@H]1[C@@H]2[C@@H](O)C[C@@]2(C)[C@H]1CC[C@]2(O)C(=O)CO`, `CC(C)(Sc1ccc(CCN(CCCCC2CCCCC2)C(=O)NC2CCCCC2)cc1)C(=O)O` is lower in “activation” value: 3.81% for the first, 0.19% for the second.

Compared with `NNCCc1ccccc1`, `c1ccc([C@H]2CN3CCSC3=N2)cc1` is higher in “activation” value: -0.0315% for the first, 0.833% for the second.

Going from `NC(N)=NC(=O)c1nc(Cl)c(N)nc1N` to `Nc1nc2c(ncn2COCCO)c(=O)[nH]1`, the “activation” value falls from 1.22% to -0.52%.

Going from `NCCc1ccc(O)c(O)c1` to `NC[C@H](O)c1ccc(O)c(O)c1`, the “activation” value rises from 2.43% to 17.2%.

First: Cc1[nH]c(=O)c(C#N)cc1-c1ccncc1
Second: Cc1[nH]c(=O)c(C#N)cc1-c1ccc2nccn2c1
The “activation” value of the first is higher: -0.0835% for the first, -0.758% for the second.

Compared with `Cc1cc2c(C(C)C)c(O)c(O)c(C=O)c2c(O)c1-c1c(C)cc2c(C(C)C)c(O)c(O)c(C=O)c2c1O`, `Oc1ccc(C2CNCCc3c2cc(O)c(O)c3Cl)cc1` (centres undefined) is higher in “activation” value: -0.123% for the first, -0.0008% for the second.

Compared with `Cc1cccc(-c2[nH]c(C(C)(C)C)nc2-c2ccc3nccnc3c2)n1`, `Nc1ncnc2nc(-c3ccc(N4CCOCC4)nc3)cc(-c3cccc(Br)c3)c12` is higher in “activation” value: -0.271% for the first, 0.0925% for the second.

Compared with `OC(CCN1CCCCC1)(c1ccccc1)C1CC2C=CC1C2` (centres undefined), `OC(CN1CCC(Cc2ccc(F)cc2)CC1)c1ccc(Cl)cc1` (centres undefined) is lower in “activation” value: 7.36% for the first, 0.197% for the second.

First: O=C1CCc2cc(OCCCCc3nnnn3C3CCCCC3)ccc2N1
Second: Cn1cnc([N+](=O)[O-])c1Sc1ncnc2nc[nH]c12
The “activation” value of the first is lower: -0.121% for the first, -0.0582% for the second.

Compared with `Cc1oncc1C(=O)Nc1ccc(C(F)(F)F)cc1`, `Nc1nc2ccc(OC(F)(F)F)cc2s1` is higher in “activation” value: 0.293% for the first, 3.32% for the second.

First: Clc1cccc(Cl)c1NC1=NCCN1
Second: CCC(C)N(C)C(=O)c1cc2ccccc2c(-c2ccccc2Cl)n1 (centres undefined)
The “activation” value of the first is higher: -0.148% for the first, -0.516% for the second.

Target: ATP-dependent 6-phosphofructokinase (Trypanosoma brucei brucei) (UniProt O15648)
Assay: qHTS Validation Assay to Find Inhibitors of T. brucei phosphofructokinase (AID 485368);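 on activity change, negative = inhibition: 0% = full PFK enzyme control and -100% = wells without enzyme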
Details: T. brucei PFK enzyme assay, qHTS 7-point titration; series mostly up to 57.5 µM; activity change, negative = inhibition: at the top concentration
Summary of the method: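 Compounds (up to 57 uM, titration series) were pinned into substrate buffer, then 1.25 nM PFK added; after 45 min at room temperature, ADP product was quantified by ADP-Glo luminescence and concentration-response curves fitted.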

Sequence of ATP-dependent 6-phosphofructokinase (Trypanosoma brucei brucei) (O15648 whole entry, looked up): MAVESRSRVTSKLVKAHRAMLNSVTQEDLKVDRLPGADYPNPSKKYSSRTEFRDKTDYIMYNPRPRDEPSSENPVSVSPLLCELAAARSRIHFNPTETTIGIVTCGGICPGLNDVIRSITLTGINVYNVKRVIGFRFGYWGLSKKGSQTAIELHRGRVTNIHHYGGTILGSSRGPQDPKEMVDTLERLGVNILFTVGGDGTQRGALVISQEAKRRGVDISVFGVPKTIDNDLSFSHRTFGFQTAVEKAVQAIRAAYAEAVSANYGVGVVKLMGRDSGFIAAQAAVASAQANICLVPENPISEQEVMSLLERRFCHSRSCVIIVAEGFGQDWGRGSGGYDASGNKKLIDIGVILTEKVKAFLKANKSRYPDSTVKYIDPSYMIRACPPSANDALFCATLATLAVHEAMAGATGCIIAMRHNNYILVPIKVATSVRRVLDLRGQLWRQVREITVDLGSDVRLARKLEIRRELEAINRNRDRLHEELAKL

In the case of `C[C@]12CCC(=O)C=C1CC[C@@H]1[C@@H]2[C@@H](O)C[C@@]2(C)[C@H]1CC[C@]2(O)C(=O)CO`, the outcome is reported as “inactive”.
With `NC(N)=NC(=O)c1nc(Cl)c(N)nc1N` the outcome was “inactive”.
With `OC(CCN1CCCCC1)(c1ccccc1)C1CC2C=CC1C2` (centres undefined) the outcome was “inactive”.
With `Nc1ncnc2nc(-c3ccc(N4CCOCC4)nc3)cc(-c3cccc(Br)c3)c12` the outcome was “inactive”.
In the case of `Nc1nc2ccc(OC(F)(F)F)cc2s1`, the outcome is reported as “inactive”.
With `Nc1nc2c(ncn2COCCO)c(=O)[nH]1` the outcome was “inactive”.
With `Clc1cccc(Cl)c1NC1=NCCN1` the outcome was “inactive”.
With `Cn1cnc([N+](=O)[O-])c1Sc1ncnc2nc[nH]c12` the outcome was “inactive”.
With `CCOC(=O)C1=C[C@]2(CC)CCCN3CCc4c(n1c1ccccc41)[C@@H]32` the outcome was “inactive”.
With `OC(CN1CCC(Cc2ccc(F)cc2)CC1)c1ccc(Cl)cc1` (centres undefined) the outcome was “inactive”.

For `Cc1oncc1C(=O)Nc1ccc(C(F)(F)F)cc1`, the “activity change, negative = inhibition” value was 6.81%.

Test system: not listed separately
Assay: Quantitative high throughput screen for delayed death inhibitors of the malarial parasite plastid, 96 hour incubation (AID 488745); further: nearly all actives have a fitted effect of over 70% in size; further: potency means the concentration at half of the fitted maximal effect;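 on activity change, negative = inhibition: luciferase-expressing P. falciparum in erythrocytes at 2% hematocrit and 0.1% parasitemia; on the % scale 0 is the no-effect control and ±100 the full control effect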
Details: Plasmodium falciparum growth; series mostly up to 28.7 µM; activity change, negative = inhibition: at the top concentration
Summary of the method: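 Infected erythrocytes were added to compound in Albumax-supplemented RPMI 1640 at 0.1% parasitemia and 2% hematocrit (final), incubated 96 h at 37 C under 5% CO2, then luciferase reagent was added and luminescence measured.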

First: NNCCc1ccccc1
Second: c1ccc([C@H]2CN3CCSC3=N2)cc1
The “activity change, negative = inhibition” value of the first is higher: 29.4% for the first, -14.6% for the second.

First: NCCc1ccc(O)c(O)c1
Second: NC[C@H](O)c1ccc(O)c(O)c1
The “activity change, negative = inhibition” value of the first is higher: 6.33% for the first, -1.1% for the second.

Going from `Cc1[nH]c(=O)c(C#N)cc1-c1ccncc1` to `Cc1[nH]c(=O)c(C#N)cc1-c1ccc2nccn2c1`, the “activity change, negative = inhibition” value falls from 1.21% to -4.98%.

First: O=C1CCc2cc(OCCCCc3nnnn3C3CCCCC3)ccc2N1
Second: CC(C)(Sc1ccc(CCN(CCCCC2CCCCC2)C(=O)NC2CCCCC2)cc1)C(=O)O
The “activity change, negative = inhibition” value of the first is higher: -17.6% for the first, -20.2% for the second.

Going from `Nc1nc2c(ncn2COCCO)c(=O)[nH]1` to `Cn1cnc([N+](=O)[O-])c1Sc1ncnc2nc[nH]c12`, the “activity change, negative = inhibition” value falls from 7.26% to -18.7%.

For `Clc1cccc(Cl)c1NC1=NCCN1`, the “activity change, negative = inhibition” value was -14.1%.

With `OC(CN1CCC(Cc2ccc(F)cc2)CC1)c1ccc(Cl)cc1` (centres undefined) the Potency was 2.94 µM (active).
